Test results taken from PubChem BioAssay (EPA / NIEHS).
“And” between values parts separate entries of the source, which are not always exact repeats. Equal entries are not always repeated. Results filed as inconclusive are left out. A structure can be active in one record and inactive in another. The source made the active and inactive calls. The calls were made as follows, unless noted: active = hit-call score of the fitted dose curve at least 0.9, where 1 is the maximum; inactive = score below 0.9.

Tests used:
[1] = read-out: E-selectin (Homo sapiens) (UniProt P16581); experiment: BSK_3C_Eselectin: BioMAP Diversity Plus: 3C Assay for Eselectin Biomarker Activity (AID 2283015); settings: primary human endothelial cells (HUVEC); actives raise or lower the signal;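 as to outcome: cell surface E-selectin protein quantified by ELISA 24 h after dosing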
Outline: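 Primary human umbilical vein endothelial cells (3C system) were dosed with chemical and cell-surface E-selectin measured by ELISA 24 h later. Bidirectional curve fitting used DMSO as negative control and baseline.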

[2] = read-out: Interleukin-1 alpha (IL1a), IL1A (gene 3552); experiment: BSK_BE3C_IL1a: BioMAP Diversity Plus: BE3C Assay for Interleukin-1 alpha (IL1a) Biomarker Activity (AID 2283016); settings: primary human bronchial epithelial cells; actives raise or lower the signal
Outline: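 BE3C primary human bronchial epithelium; cpd 24 h; IL-1a by ELISA; bidirectional fit vs DMSO; parallel SRB (0.1% SRB, 10% TCA fix, 560 nm) for cytotoxicity.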

[3] = read-out: Monocyte Chemoattractant Protein-1 (MCP1), CCL2 (gene 6347); experiment: BSK_3C_MCP1: BioMAP Diversity Plus: 3C Assay for Monocyte Chemoattractant Protein-1 (MCP1) Biomarker Activity (AID 2283017); settings: primary human endothelial cells (HUVEC); actives raise or lower the signal
Outline: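 Primary human umbilical vein endothelial cells (3C system) were exposed to test chemical for 24 h, after which MCP-1 was quantified by ELISA. Activity was fitted bidirectionally against DMSO as negative control and baseline.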

[4] = read-out: Monocyte Chemoattractant Protein-1 (MCP1), CCL2 (gene 6347); experiment: BSK_4H_MCP1: BioMAP Diversity Plus: 4H Assay for Monocyte Chemoattractant Protein-1 (MCP1) Biomarker Activity (AID 2283018); settings: primary human endothelial cells (HUVEC); actives raise or lower the signal
Outline: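 ELISA read-out of MCP-1 from human vascular endothelial primary cells taken at 24 hours after compound exposure. Activity was fitted in both directions relative to DMSO, which served as negative control.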

[5] = read-out: Human Leukocyte Antigen - DR isotype (HLADR), HLA-DRA (gene 3122); experiment: BSK_3C_HLADR: BioMAP Diversity Plus: 3C Assay for Human Leukocyte Antigen - DR isotype (HLADR) Biomarker Activity (AID 2283019); settings: primary human endothelial cells (HUVEC); actives raise or lower the signal;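 as to outcome: ELISA of cell-surface HLA-DR on HUVEC 24 h after dosing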
Outline: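 Primary human umbilical vein endothelial cells (3C system) were dosed with compound and cell-surface HLA-DR was quantified by ELISA at 24 h. Activity was fitted bidirectionally against DMSO as negative control and baseline.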

[6] = read-out: Interleukin-8 (IL8), CXCL8 (gene 3576); experiment: BSK_3C_IL8: BioMAP Diversity Plus: 3C Assay for Interleukin-8 (IL8) Biomarker Activity (AID 2283020); settings: primary human endothelial cells (HUVEC); actives raise or lower the signal
Outline: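 ELISA read-out of IL-8 from human umbilical vein endothelium, measured 24 h after chemical dosing. Activity is expressed relative to DMSO negative control, with both increases and decreases fitted.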

[7] = read-out: Monokine induced gamma interferon (MIG), CXCL9 (gene 4283); experiment: BSK_3C_MIG: BioMAP Diversity Plus: 3C Assay for Monokine induced gamma interferon (MIG) Biomarker Activity (AID 2283021); settings: primary human endothelial cells (HUVEC); actives raise or lower the signal;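 as to AC50: MIG protein level measured by immunoassay in the treated endothelial cultures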
Outline: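 Read-out is ELISA detection of MIG on human umbilical vein endothelial cells, taken 24 h after dosing. Gain or loss of signal was scored relative to DMSO controls using bidirectional curve fitting.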

[8] = biological target: human Vitamin D Receptor (VDR), VDR (gene 7421) (UniProt P11473); experiment: ATG_VDR_TRANS: Attagene TRANS-FACTORIAL HepG2 Assay for human Vitamin D Receptor (VDR) (AID 2283022; active = hit-call score of the fitted dose curve at least 0.9, where 1 is the maximum)
Outline: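 HepG2 cells were transiently transfected with multiple GAL4-UAS reporter units, so signal reflects exogenous chimeric receptor-Gal4 activity. After 24 h compound exposure, reporter mRNA was measured by RT-PCR, fluorescent labelling and capillary electrophoresis, fitted for gain of signal versus DMSO.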

[9] = read-out: Matrix Metallopeptidase 1 (MMP1), MMP1 (gene 4312); experiment: BSK_BE3C_MMP1: BioMAP Diversity Plus: BE3C Assay for Matrix Metallopeptidase 1 (MMP1) Biomarker Activity (AID 2283024); settings: primary human bronchial epithelial cells; actives raise or lower the signal
Outline: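 Human bronchial epithelial cells (BE3C system) exposed to compound for 24 h; MMP1 then quantified by ELISA. Activity was fitted in both directions relative to DMSO.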

[10] = BSK_3C_Vis: BioMAP Diversity Plus: 3C Assay for Morphology Visualization (AID 2283025); settings: primary human endothelial cells (HUVEC);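 also: fitted both ways so gain or loss versus DMSO counts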;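 as to AC50: light microscopy image of cell morphology used as background control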
Outline: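 Chemicals were added to primary human umbilical vein endothelium, cells were incubated 24 h, and morphology was then visualized by light microscopy. Gain or loss of signal was fitted bidirectionally relative to DMSO.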

[11] = read-out: Pselectin, SELP (gene 6403); experiment: BSK_4H_Pselectin: BioMAP Diversity Plus: 4H Assay for Pselectin Biomarker Activity (AID 2283026); settings: primary human endothelial cells (HUVEC); actives raise or lower the signal
Outline: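 ELISA read-out of P-selectin on human umbilical vein endothelium after 24 h of dosing. Values derive from bidirectional fitting relative to DMSO. Parallel SRB protein staining flagged overt cytotoxicity.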

[12] = BSK_4H_SRB: Viability Assessment in the BioMAP Diversity Plus: 4H Assay (AID 2283027); settings: primary human endothelial cells (HUVEC);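 also: cells exposed to compound for 24 h before staining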;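 as to AC50: curves fitted both ways versus DMSO so AC50 may be loss or gain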
Outline: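 Human umbilical vein endothelial cells, 24 h after chemical dosing; total protein measured by 0.1% sulforhodamine B staining after 10% TCA fixation, read at 560 nm. Bidirectional fitting against DMSO.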

[13] = BSK_BE3C_SRB: Viability Assessment in the BioMAP Diversity Plus: BE3C Assay (AID 2283028); settings: primary human bronchial epithelial cells;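 as to AC50: fitted both ways so AC50 may mark signal gain or loss versus DMSO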
Outline: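 Human primary bronchial epithelial cells were exposed to test chemicals for 24 h. Total protein in parallel cultures was then measured by staining with 0.1% sulforhodamine B after 10% TCA fixation, with absorbance read at 560 nm. Activity was fitted bidirectionally against DMSO.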

[14] = read-out: Thrombomodulin, THBD (gene 7056); experiment: BSK_3C_Thrombomodulin: BioMAP Diversity Plus: 3C Assay for Thrombomodulin Biomarker Activity (AID 2283029); settings: primary human endothelial cells (HUVEC); actives raise or lower the signal
Outline: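 Read-out is ELISA of thrombomodulin on human umbilical vein endothelium 24 h after chemical dosing. Gain or loss of signal is scored relative to DMSO. Overt cytotoxicity is checked in parallel cultures by sulforhodamine B staining.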

[15] = read-out: Urokinase-type plasminogen activator receptor (uPAR), PLAUR (gene 5329); experiment: BSK_4H_uPAR: BioMAP Diversity Plus: 4H Assay for Urokinase-type plasminogen activator receptor (uPAR) Biomarker Activity (AID 2283030); settings: primary human endothelial cells (HUVEC); actives raise or lower the signal
Outline: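 Primary human umbilical vein endothelial cells were exposed to chemical for 24 h before cell-surface uPAR was quantified by ELISA. Activity was fitted bidirectionally against the DMSO negative control baseline.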

[16] = read-out: Vascular endothelial growth factor receptor 2 (Homo sapiens) (UniProt P35968); experiment: BSK_4H_VEGFRII: BioMAP Diversity Plus: 4H Assay for Vascular endothelial growth factor receptor 2 (VEGFR2) Biomarker Activity (AID 2283031); settings: primary human endothelial cells (HUVEC); actives raise or lower the signal;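 as to AC50: cell-surface VEGFR2 protein level quantified by ELISA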
Outline: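 Primary human umbilical vein endothelial cells in the BioMAP 4H system were dosed with test chemical, and 24 h later VEGFRII was measured by ELISA. Activity was fitted bidirectionally against DMSO as negative control and baseline.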

[17] = biological target: human Retinoid X Receptor beta (RXRb), RXRB (gene 6257) (UniProt P28702); experiment: ATG_RXRb_TRANS: Attagene TRANS-FACTORIAL HepG2 Assay for human Retinoid X Receptor beta (RXRb) (AID 2283013; active = hit-call score of the fitted dose curve at least 0.9, where 1 is the maximum)
Outline: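 Transfect HepG2 with GAL4-UAS multi-reporter constructs (chimeric NR-Gal4, TRANS format); dose compound 24 h; isolate RNA, RT-PCR, FAM primer extension, HpaI digest; quantify by capillary electrophoresis; positive direction vs DMSO.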

[18] = biological target: human RAR-related Orphan Receptor beta (RORb), RORB (gene 6096) (UniProt Q92753); experiment: ATG_RORb_TRANS: Attagene TRANS-FACTORIAL HepG2 Assay for human RAR-related Orphan Receptor beta (RORb) (AID 2283010; active = hit-call score of the fitted dose curve at least 0.9, where 1 is the maximum)
Outline: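 Readout is reporter-gene mRNA induction, detected as fluorescence after RT-PCR and capillary electrophoresis, fitted for gain of signal against DMSO controls. Transiently transfected HepG2 liver cells carrying GAL4-UAS reporter constructs were treated for 24 hours.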

E-selectin (Homo sapiens), sequence (P16581 whole entry, looked up): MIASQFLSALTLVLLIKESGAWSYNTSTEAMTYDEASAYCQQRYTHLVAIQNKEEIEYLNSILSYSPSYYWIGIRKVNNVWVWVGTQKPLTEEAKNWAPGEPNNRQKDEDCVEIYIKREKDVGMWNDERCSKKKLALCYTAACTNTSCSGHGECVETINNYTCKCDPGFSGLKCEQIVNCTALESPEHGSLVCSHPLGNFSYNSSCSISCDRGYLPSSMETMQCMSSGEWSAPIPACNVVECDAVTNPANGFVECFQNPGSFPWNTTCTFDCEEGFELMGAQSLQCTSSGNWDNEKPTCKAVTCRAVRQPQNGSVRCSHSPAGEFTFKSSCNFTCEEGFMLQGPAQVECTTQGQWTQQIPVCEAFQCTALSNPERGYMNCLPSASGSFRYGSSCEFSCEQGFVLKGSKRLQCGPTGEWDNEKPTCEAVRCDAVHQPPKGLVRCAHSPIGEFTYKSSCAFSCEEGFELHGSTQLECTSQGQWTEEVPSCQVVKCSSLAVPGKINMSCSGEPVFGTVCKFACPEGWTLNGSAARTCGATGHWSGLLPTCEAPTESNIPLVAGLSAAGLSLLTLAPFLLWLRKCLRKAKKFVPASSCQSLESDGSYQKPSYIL
human Vitamin D Receptor (VDR), VDR (gene 7421), sequence (P11473 whole entry, looked up, the tested form may be a part): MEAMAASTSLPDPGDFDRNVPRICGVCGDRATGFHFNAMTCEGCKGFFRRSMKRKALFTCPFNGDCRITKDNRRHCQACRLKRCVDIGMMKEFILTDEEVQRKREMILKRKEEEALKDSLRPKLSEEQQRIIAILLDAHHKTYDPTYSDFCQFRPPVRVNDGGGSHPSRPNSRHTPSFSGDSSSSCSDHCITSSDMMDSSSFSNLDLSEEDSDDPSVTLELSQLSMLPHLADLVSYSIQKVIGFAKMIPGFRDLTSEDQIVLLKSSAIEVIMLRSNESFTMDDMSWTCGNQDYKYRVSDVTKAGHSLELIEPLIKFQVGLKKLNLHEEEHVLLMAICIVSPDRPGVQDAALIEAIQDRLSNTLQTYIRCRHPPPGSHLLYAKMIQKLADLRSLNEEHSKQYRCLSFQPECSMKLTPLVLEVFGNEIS
human RAR-related Orphan Receptor beta (RORb), RORB (gene 6096), sequence (Q92753 whole entry, looked up, the tested form may be a part): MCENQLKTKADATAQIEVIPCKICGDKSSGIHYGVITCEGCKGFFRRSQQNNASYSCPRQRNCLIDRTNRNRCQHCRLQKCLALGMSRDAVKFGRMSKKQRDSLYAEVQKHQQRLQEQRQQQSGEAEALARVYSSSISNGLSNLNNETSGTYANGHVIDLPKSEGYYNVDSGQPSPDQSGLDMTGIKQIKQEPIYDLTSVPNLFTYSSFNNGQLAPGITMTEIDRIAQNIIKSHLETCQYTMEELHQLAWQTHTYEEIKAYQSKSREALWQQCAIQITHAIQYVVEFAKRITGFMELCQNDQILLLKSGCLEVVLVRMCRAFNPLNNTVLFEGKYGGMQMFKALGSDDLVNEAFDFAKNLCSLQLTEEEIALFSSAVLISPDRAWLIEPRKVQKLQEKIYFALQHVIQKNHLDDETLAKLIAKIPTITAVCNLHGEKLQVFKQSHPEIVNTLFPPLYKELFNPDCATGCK
human Retinoid X Receptor beta (RXRb), RXRB (gene 6257), sequence (P28702 whole entry, looked up, the tested form may be a part): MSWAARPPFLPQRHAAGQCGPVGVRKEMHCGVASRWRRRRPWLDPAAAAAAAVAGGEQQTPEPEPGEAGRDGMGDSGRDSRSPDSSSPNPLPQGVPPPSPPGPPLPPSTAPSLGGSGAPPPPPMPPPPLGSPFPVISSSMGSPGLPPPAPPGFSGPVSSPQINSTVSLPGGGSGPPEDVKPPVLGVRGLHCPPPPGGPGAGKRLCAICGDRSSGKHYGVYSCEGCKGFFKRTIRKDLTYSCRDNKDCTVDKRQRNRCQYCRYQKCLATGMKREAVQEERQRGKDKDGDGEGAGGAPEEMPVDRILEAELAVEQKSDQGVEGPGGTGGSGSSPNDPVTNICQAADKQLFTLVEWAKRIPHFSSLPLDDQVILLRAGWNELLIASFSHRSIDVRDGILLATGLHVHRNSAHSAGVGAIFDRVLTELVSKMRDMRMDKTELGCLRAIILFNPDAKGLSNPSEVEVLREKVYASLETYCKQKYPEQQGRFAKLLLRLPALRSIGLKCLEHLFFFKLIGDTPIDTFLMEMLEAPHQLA

## CC(C)(C)c1ccc(CSc2cnn(C(C)(C)C)c(=O)c2Cl)cc1
[1]
  AC50: 3.97 µM (active)
[2]
  outcome: inactive
[3]
  AC50: 10.4 µM (active)
[4]
  AC50: 0.221 µM (active)
[5]
  AC50: 3.97 µM (active)
[6]
  AC50: 7.27 µM (active)
[7]
  outcome: inactive
[8]
  outcome: inactive
[9]
  outcome: inactive
[10]
  AC50: 15.2 µM (active)
[11]
  AC50: 11.1 µM (active)
[12]
  AC50: 16.5 µM (active)
[13]
  AC50: 7.9 µM (active)
[14]
  outcome: inactive
[15]
  outcome: inactive

## CC(Oc1ccc(Cl)cc1Cl)C(=O)O (stereo unspecified)
[1]
  outcome: inactive
[2]
  outcome: inactive
[3]
  outcome: inactive
[4]
  outcome: inactive
[5]
  outcome: inactive
[6]
  outcome: inactive
[7]
  outcome: inactive
[9]
  outcome: inactive
[10]
  outcome: inactive
[11]
  outcome: inactive
[12]
  outcome: inactive
[13]
  outcome: inactive
[14]
  outcome: inactive
[15]
  outcome: inactive
[16]
  outcome: inactive

## CCNc1nc(Cl)nc(NC(C)C)n1
[1]
  outcome: inactive
[2]
  outcome: inactive
[3]
  outcome: inactive
[4]
  outcome: inactive
[5]
  outcome: inactive
[6]
  outcome: inactive
[7]
  outcome: inactive
[8]
  outcome: inactive
[9]
  outcome: inactive
[10]
  outcome: inactive
[11]
  outcome: inactive
[12]
  outcome: inactive
[13]
  outcome: inactive
[14]
  outcome: inactive
[15]
  outcome: inactive

## N#Cc1nn(-c2c(Cl)cc(C(F)(F)F)cc2Cl)c(N)c1S(=O)C(F)(F)F (stereo unspecified)
[17]
  outcome: inactive
[1]
  AC50: 20 µM (active)
[2]
  outcome: inactive
[3]
  AC50: 30.5 µM (active)
[4]
  AC50: 23.1 µM (active)
[5]
  AC50: 14 µM (active)
[6]
  AC50: 27.8 µM (active)
[7]
  outcome: inactive
[8]
  outcome: inactive
[9]
  outcome: inactive
[10]
  AC50: 37.5 µM (active)
[11]
  AC50: 20 µM (active)
[12]
  AC50: 33.5 µM (active)
[13]
  AC50: 18 µM (active)
[14]
  outcome: inactive
[15]
  AC50: 23.2 µM (active)
[16]
  AC50: 31.7 µM (active)

## CCON=C(CC)C1=C(O)CC(c2c(C)cc(C)cc2C)CC1=O (stereo unspecified)
[18]
  outcome: inactive
[1]
  outcome: inactive
[2]
  outcome: inactive
[3]
  outcome: inactive
[4]
  outcome: inactive
[5]
  outcome: inactive
[6]
  outcome: inactive
[7]
  outcome: inactive
[9]
  outcome: inactive
[10]
  outcome: inactive
[11]
  outcome: inactive
[12]
  outcome: inactive
[13]
  outcome: inactive
[14]
  outcome: inactive
[15]
  outcome: inactive

## CO/C=C(/C(=O)OC)c1ccccc1Oc1cc(Oc2ccccc2C#N)ncn1
[2]
  outcome: inactive
[3]
  AC50: 29 µM (active) [middle of 4 runs]
[4]
  AC50: 21.1 µM (active)
  outcome: inactive
[5]
  AC50: 19.6 µM (active) [middle of 4 runs]
[7]
  AC50: 38.1 µM (active) and 33.2 µM (active) and 32.7 µM (active)
  outcome: inactive
[8]
  outcome: inactive
[9]
  outcome: inactive
[10]
  AC50: 39.6 µM (active) and 42 µM (active)
  outcome: inactive
[11]
  AC50: 31.7 µM (active) and 21.1 µM (active)
  outcome: inactive
[12]
  AC50: 26.7 µM (active) and 16.4 µM (active) and 24.2 µM (active)
  outcome: inactive
[13]
  outcome: inactive
[14]
  outcome: inactive
[15]
  AC50: 30.4 µM (active) and 30.6 µM (active) and 30.8 µM (active)
  outcome: inactive
